# The full list was thinned out, with hits kept by preference.
# Giardia FBPA inh = blocks Giardia fructose-bisphosphate aldolase activity | A8B2U2 | purified Giardia FBPA | Potency, µM (series often up to 59.6 µM), hits mostly inhibitors | 290,000 tested, 0.71% active | AID 2451; further: nearly all actives have a fitted effect of over 55% in size
#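 Giardia FBPA (40 nM reagent) was preincubated 10 min at RT with compound (up to 57.5 uM final), then substrate plus GAPDH/TPI/NAD/arsenate coupling system with diaphorase/resazurin was added; resorufin fluorescence (525/598 nm) was read after 20 min.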
# LmPK inhibitor = LmPK (Leishmania mexicana) enzyme inhibition; purified LmPK, Kinase-Glo ATP luminescence, 1 h; AID 1721; Q27686; Potency, µM (titrated, usually from 57.5 µM), usual class: inhibitors; 290,000 tested, 0.37% active
# Target sequence (Q27686 whole entry, looked up): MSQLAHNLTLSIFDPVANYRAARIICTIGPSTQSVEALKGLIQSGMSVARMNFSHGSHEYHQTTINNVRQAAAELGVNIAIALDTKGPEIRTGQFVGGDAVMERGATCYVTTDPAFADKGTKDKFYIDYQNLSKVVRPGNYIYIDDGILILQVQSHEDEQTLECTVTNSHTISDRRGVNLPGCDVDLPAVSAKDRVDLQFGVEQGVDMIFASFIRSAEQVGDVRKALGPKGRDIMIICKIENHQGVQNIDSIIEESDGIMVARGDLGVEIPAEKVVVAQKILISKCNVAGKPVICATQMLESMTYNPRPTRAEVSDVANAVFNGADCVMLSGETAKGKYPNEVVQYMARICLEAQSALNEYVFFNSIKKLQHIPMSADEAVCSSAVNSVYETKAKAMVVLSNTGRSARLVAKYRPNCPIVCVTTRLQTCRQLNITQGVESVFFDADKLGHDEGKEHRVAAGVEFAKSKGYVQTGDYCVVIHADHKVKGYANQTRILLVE
#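 qHTS format; LmPK 0.1 nM; substrates PEP 0.5 mM and ADP 0.1 mM. One-hour room-temperature incubation, then coupled luciferase luminescence; 0.5 nM enzyme wells mark activation.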
# Tb PYK inh = T. brucei pyruvate kinase inhibition; Potency, µM (series often up to 76.8 µM), most hits filed as inhibitors; TbPYK enzyme, Kinase-Glo Plus ATP luminescence, 45 min; 410,000 tested, 0.12% active; further: nearly all actives have a fitted effect of over 50% in size
#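 Luminescence from Kinase-Glo Plus, added after a 45-minute room-temperature reaction, served as the end-point read-out. The enzyme and substrate were preincubated with compound before ADP (130 uM final) initiated turnover. Concentration-effect curves came from normalized qHTS data.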
# Shiga toxin inh = blocks Shiga toxin action in Vero cells; inhibition, % at 38.7 µM; AID 2315; 290,000 tested, 9.2% active; Vero cells, Shiga toxin protein synthesis inhibition reporter; in the data active means inhibition mostly above about 28%, no sharp cut-off; inactive means mostly below about 43%
# Cycloheximide cs = counter-screen hit for Shiga toxin inhibitors, cycloheximide; cell reporter, cycloheximide protein synthesis inhibition counterscreen; 300,000 tested, 12% active; max response, %; in the data active means max response mostly above about 13%, no sharp cut-off; inactive means mostly below about 14%; further: read at 38.3 µM for the half of the compounds with a filed dose
# RE007 growth inh = less growth of the S. pombe RE007 Vpr strain. S. pombe RE007 Vpr strain, BacTiter-Glo ATP luminescence, 24 h. Potency, µM (titrated, usually from 92.2 µM), usual class: inhibitors. 360,000 tested, 0.21% active; active means well fitted falling curve with a large enough effect; inconclusive means small, poorly fitted or top-dose-only effect; inactive means no such curve, though single readings can be large or run the other way; further: nearly all actives have a fitted effect of over 50% in size
#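 Fission yeast strain RE007, carrying one chromosomally integrated HIV-1 vpr copy, was seeded at OD 0.01 in PMG+AL medium with 23 nL pinned compound. After 24 h at 30 °C and 99% humidity, viability was read by BacTiter-Glo luminescence.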
# A number is an active result; – = inactive; ? = inconclusive; · = no result shown; + = active, no number; [ ] = dose if it differs, or a comment. Unless noted, the call rests on the fitted dose curve; in most records, active means well fitted curve in the direction sought with a large enough effect; inconclusive means small, poorly fitted or top-dose-only effect, or another doubt; inactive means no such curve, though single readings can be large; an effect the other way counts as inactive or inconclusive.
SMILES,Giardia FBPA inh,LmPK inhibitor,Tb PYK inh,Shiga toxin inh,Cycloheximide cs,RE007 growth inh
O=C(c1ccc(COc2ccc(Cl)cc2)cc1)N1CCCCC1,–,–,–,91,24,–
CC1=C(C)C(=O)C(C(CCCCCC(=O)O)c2ccccc2)=C(C)C1=O (centres undefined),·,·,–,·,·,·
O=C(Nc1ccon1)c1cc2c(s1)CCCCCC2,–,–,–,64.1,29.8,–
Cc1cccn2c(=O)c3cc(C(=O)NCCN4CCOCC4)n(C)c3nc12,·,–,–,59,37,–
CCCCc1nn2c(=O)cc(COC(=O)c3ccco3)nc2s1,·,·,–,·,·,·
Cc1cccn2c(N)c(-c3ccccc3)nc12,–,?,–,–,20,–
Cc1ccc(-n2nc(C)c3c(C)cc(=O)n(CC(=O)Nc4cccc(C)c4C)c32)cc1,·,·,–,·,·,·
CCNc1nc(NCC)nc(N/N=C/c2cc(OC)c(OC)c(OC)c2)n1,–,–,–,–,–,–
COc1ccc(CNc2nc(Cl)c(C#N)s2)cc1,–,–,–,44.7,41.0,·
COC(=O)C[C@@](O)(CCC(C)(C)O)C(=O)O[C@@H]1C(OC)=C[C@]23CCCN2CCc2cc4c(cc2[C@@H]13)OCO4,–,·,·,–,–,·
COc1ccccc1C1C=C(c2ccc(Cl)cc2)Nc2nc(-c3ccc(Cl)cc3)nn21 (centres undefined),·,·,–,·,·,·
O=C(COc1ccc2ccc(=O)oc2c1)NCc1ccccn1,·,–,–,–,–,–
Cc1ccc2nc3sc(C(=O)Nc4ccc(N5CCOCC5)cc4)c(N)c3cc2c1,–,–,·,–,24,·
COc1ccc(C(=O)Nc2ccc(Cn3ccnc3)cc2)cc1OC,–,–,–,21,13,–
O=C1c2ccccc2C(=O)N1CCSC(=S)N1CCOCC1,–,–,–,–,26.4,–
CN(C(=S)NC(=O)C1CCCC1)c1ccccc1,·,·,–,·,·,–
O=[N+]([O-])c1ccc(/C=C2\CCC(C3=CCCC3)=C2N2CCOCC2)cc1,–,–,–,–,24,?
Cc1cccc(-n2c(O)c(/C=C3/C(c4ccccc4)=Nc4ccccc43)c(=O)[nH]c2=O)c1,–,–,–,32,20,?
Cc1ccc(NCC(=O)N/N=C/c2ccncc2)cc1,–,–,–,–,–,–
COc1ccc(NC(=O)c2csc(C)c2)cc1OC,–,–,–,30,25,–
Cc1cc(Cl)ccc1OCC(=O)N1CCCCC1,–,–,–,64,47,–
Cc1ccc(Nc2nc(N)nc(CCl)n2)c(C)c1,–,–,–,106,78,–
CS(=O)(=O)N(CC(=O)Nc1ccc(CC#N)cc1)c1ccc(C23CC4CC(CC(C4)C2)C3)cc1,–,–,–,77.1,22.0,–
N#C/C(=C\c1cccc(O)c1)c1nc2ccccc2o1,–,–,–,85,59,–
COc1cc(OC)cc(-n2c(=O)c3ccccc3n(CC(=O)NCCc3ccc(OC)c(OC)c3)c2=O)c1,·,·,–,·,·,·
SMILES,Giardia FBPA inh,LmPK inhibitor,Tb PYK inh,Shiga toxin inh,Cycloheximide cs,RE007 growth inh
COc1ccc(N2CSC3=C(C#N)C(c4cc(OC)c(OC)cc4OC)CC(=O)N3C2)c(OC)c1 (centres undefined),2µM,–,8.9µM,–,–,–
O=C(/C=C/c1ccc(O)c(O)c1)OCCc1ccccc1,?,·,–,80,64,–[18.4 µM]
CN(C)c1ncc2nc(CCc3ccccc3)c(=O)n(Cc3cccs3)c2n1,–,·,·,·,·,·
O=C(COc1ccc(Cl)cc1Cl)Nc1ccc(C(=O)Nc2ccccc2C(=O)O)cc1,–,–,–,–,34.9,–
CCN1CCN(c2cc(C)c3cc(NC(=S)N4CC(C)CC(C)C4)ccc3n2)CC1 (centres undefined),–,–,–,–,–,–
COC(=O)c1c(-c2cccs2)csc1NC(=O)COc1c(C)ccc(C)c1C,·,·,–,·,·,·
COc1cc(OC)c(Nc2c3c(nc4nc(-c5cccs5)nn24)CCCC3)cc1Cl,·,·,–,·,·,·
CCCN(CCC)S(=O)(=O)c1ccc(C(=O)Nc2cc3oc4ccccc4c3cc2OC)cc1,–,–,–,–,19,–
CC(=O)Cc1nsc(Nc2cccc(C)c2)n1,–,–,–,92,28,–
CCN(CC)C(=O)CSc1nc2ccc(NC(=O)CSc3nccn3C)cc2s1,–,–,–,–,14,–
Cc1cc(/C=C2\SC(=O)N(C)C2=O)c(C)n1-c1ccc(O)cc1,–,–,–,51,34,–
COc1cccc(NC(=O)c2cnn(-c3ccccc3)c2C)c1,–,–,–,53.3,32.1,–
O=C(C[n+]1ccccc1)Nc1ccccc1Br,?,–,–,53,24,–
COc1cccc(N2CCN(Cc3cc(=O)oc4cc(C)ccc34)CC2)c1,·,·,–,·,·,·
CCn1ncc(Br)c1C(=O)Nc1nccs1,–,–,–,–,–,–
C/C(=N\NC(=O)c1ccccc1)c1ccc2c(c1)OCO2,–,–,–,96,51,–
O=C(O)c1ccc2cc(-c3ccc(O)c(C45CC6CC(CC(C6)C4)C5)c3)ccc2c1,–,·,–,·,·,·
COc1ccc(N2C(=O)c3ccccc3NC2c2ccc(OC)c(Cn3nnc4ccccc43)c2)cc1 (centres undefined),–,–,–,–,21,–
COC(=O)c1ccc(CNC(=O)c2cc3ccccc3oc2=O)cc1,–,–,–,–,–,–
CN(Cc1nc(-c2cccc(Cl)c2)no1)C1CCOCC1,–,–,–,83.8,34.9,–
CO[C@H]1C[C@@H]2CC[C@@H](C)[C@@](O)(O2)C(=O)C(=O)N2CCCC[C@H]2C(=O)O[C@H]([C@H](C)C[C@@H]2CC[C@@H](OC(=O)C(C)(CO)CO)[C@H](OC)C2)CC(=O)[C@H](C)/C=C(\C)[C@@H](O)[C@@H](OC)C(=O)[C@H](C)C[C@H](C)/C=C/C=C/C=C/1C,·,·,–,·,·,·
Cc1ccc(Cn2cc(/C=N/Nc3ccc([N+](=O)[O-])cn3)c3ccccc32)cc1,–,–,–,+,19,–
Cc1nc(N2CCOCC2)c2nc(-c3ccccc3)n(CCN3CCOCC3)c2n1,–,·,·,·,·,·
COc1cc2c(=O)n(Cc3ccccc3)c(=O)n(CC(=O)Nc3cc(C(F)(F)F)ccc3Cl)c2cc1OC,·,·,–,·,·,·
Fc1ccc(F)c(NC(=S)NCCc2ccccc2)c1,–,–,–,96,30,–
SMILES,Giardia FBPA inh,LmPK inhibitor,Tb PYK inh,Shiga toxin inh,Cycloheximide cs,RE007 growth inh
CCCC(=O)Nc1ccc(NC(=O)c2ccccc2)nc1,–,?,–,40,21,–
COc1cccc(/C=C/C(=O)Nc2ccccc2N2CCOCC2)c1,–,–,–,–,29.4,–
CCn1c(=O)cc(OCC(=O)N(C)c2ccc(OC)cc2)c2ccccc21,·,·,–,·,·,·
CCN(c1ccccc1)S(=O)(=O)c1cc(Br)cc2c1N(C(=O)C1CC1)CC2,·,·,–,·,·,·
COc1ccc(-n2c(C)cc(/C=C3/SC(=S)N(C)C3=O)c2C)cc1,–,–,–,–,–,–
COc1ccc(C2(c3ccc(OC)cc3)NC(=O)N(CC(=O)Nc3cc(C)ccc3OC)C2=O)cc1,·,–,–,116.0,32.7,–
Cc1ccc(-n2c(CNc3cccc(Cl)c3)n[nH]c2=S)cc1,–,–,?,–,–,–
COc1ccc(C)cc1NC(=O)Cc1ccc(NC(=O)N2CCCCc3ccccc32)cc1,·,·,–,·,·,·
COc1ccc(-n2nc(C(=O)NCC(=O)N3CCN(c4ccccn4)CC3)c3ccccc3c2=O)cc1Cl,–,–[11.5 µM],–,–,27.0,–
CC(C)(C)c1cc(NC(=O)Nc2ccccc2)no1,–,–,–,70,33,–
COc1cc(F)c(S(=O)(=O)Nc2c(C)n(C)n(-c3ccccc3)c2=O)cc1OC,·,·,–,·,·,·
COc1ccccc1Cc1nc2ccccc2nc1SCC(=O)NCc1ccc(F)cc1,·,·,–,·,·,·

# Source: PubChem (National Center for Advancing Translational Sciences (NCATS))
